Drawing on publication PMC11574364, this text covers binding signal for six sequences.

Some targets named below: CELF2(1-2) (Homo sapiens, UniProt O95319); CELF4(1-2) (Homo sapiens, UniProt Q9BZC1); CELF1(1-2) (Homo sapiens, UniProt Q92879); CELF4(3) (Homo sapiens, UniProt Q9BZC1); CELF2(3) (Homo sapiens, UniProt O95319); CELF1(3) (Homo sapiens, UniProt Q92879).
What all share (experiment): protein domain microarray probed with biotinylated miRNA; Domain array: 20 mM Tris-HCl pH 7.4, 200 mM KCl, 0.2 mM EDTA, 0.05% NP40, 2 ug/ul heparin, overnight 4 C. ORF array: PBS pH 7.0 with RNase inhibitor, 100 ng RNA; high values mean tight binding
Common to all, as to conditions: ssRNA

Another test addresses T1, Acinus(1) (Homo sapiens, UniProt Q9UKV3).
T1 sequence: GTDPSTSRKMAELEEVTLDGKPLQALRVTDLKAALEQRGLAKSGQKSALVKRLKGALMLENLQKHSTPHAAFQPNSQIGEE

Another test concerns the target T2, BOLL (Homo sapiens, UniProt Q8N9W6).
T2 sequence: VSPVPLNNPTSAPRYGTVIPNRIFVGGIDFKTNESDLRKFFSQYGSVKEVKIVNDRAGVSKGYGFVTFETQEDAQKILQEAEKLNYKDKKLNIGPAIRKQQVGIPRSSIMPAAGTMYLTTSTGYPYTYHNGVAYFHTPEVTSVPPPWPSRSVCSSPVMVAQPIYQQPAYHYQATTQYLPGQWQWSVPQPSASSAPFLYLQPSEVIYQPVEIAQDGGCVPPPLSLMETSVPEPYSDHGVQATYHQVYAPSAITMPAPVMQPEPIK

The next test addresses T3, A2BP1 (Homo sapiens, UniProt Q9NWB1).
T3 sequence: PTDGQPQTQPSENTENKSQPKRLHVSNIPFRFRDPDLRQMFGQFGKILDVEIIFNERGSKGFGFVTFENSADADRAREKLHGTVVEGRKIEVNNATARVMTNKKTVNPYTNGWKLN

A further test has as its target T4, G3BP-2 (Homo sapiens, UniProt Q9UN86).
T4 sequence: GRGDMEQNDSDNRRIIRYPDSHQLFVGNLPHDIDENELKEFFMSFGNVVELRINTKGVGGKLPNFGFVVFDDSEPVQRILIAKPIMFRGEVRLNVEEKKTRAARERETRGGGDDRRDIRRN

Chain of CELF2(3) (O95319 396-508): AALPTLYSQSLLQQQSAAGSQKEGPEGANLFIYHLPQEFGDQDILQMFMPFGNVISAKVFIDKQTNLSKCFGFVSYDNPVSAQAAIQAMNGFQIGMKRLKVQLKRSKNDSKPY
Chain of CELF2(1-2) (O95319 19-241): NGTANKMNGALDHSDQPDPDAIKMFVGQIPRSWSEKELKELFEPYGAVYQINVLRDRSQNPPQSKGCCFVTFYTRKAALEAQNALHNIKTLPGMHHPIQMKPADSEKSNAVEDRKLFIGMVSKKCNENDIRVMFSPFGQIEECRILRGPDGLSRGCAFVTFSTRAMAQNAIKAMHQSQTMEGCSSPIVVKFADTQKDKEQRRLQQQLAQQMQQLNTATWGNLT
Chain of CELF1(1-2) (Q92879 1-210): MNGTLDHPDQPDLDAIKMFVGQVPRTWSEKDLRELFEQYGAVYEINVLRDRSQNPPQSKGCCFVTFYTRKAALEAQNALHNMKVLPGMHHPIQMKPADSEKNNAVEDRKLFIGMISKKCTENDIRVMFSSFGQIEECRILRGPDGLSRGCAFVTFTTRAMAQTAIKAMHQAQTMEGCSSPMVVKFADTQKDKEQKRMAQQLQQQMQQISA
Chain of CELF4(3) (Q9BZC1 380-486): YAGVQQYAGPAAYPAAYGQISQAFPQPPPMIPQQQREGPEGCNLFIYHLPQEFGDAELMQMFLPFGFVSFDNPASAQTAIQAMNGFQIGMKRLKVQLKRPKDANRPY
Chain of CELF4(1-2) (Q9BZC1 31-250): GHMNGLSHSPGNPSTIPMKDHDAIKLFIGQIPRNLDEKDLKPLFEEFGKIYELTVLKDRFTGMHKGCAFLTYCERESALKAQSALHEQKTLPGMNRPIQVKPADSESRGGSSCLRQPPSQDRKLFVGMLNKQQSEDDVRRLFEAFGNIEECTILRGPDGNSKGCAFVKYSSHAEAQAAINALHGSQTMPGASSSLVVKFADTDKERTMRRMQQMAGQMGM
Chain of CELF1(3) (Q92879 370-486): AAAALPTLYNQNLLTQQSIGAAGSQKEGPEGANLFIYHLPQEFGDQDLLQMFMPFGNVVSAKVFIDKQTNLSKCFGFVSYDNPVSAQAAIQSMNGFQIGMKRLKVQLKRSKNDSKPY

AGAGGUAGUAGGUUGCAUAGUU: the binding signal came to 63.2 ± 10.6 fluorescence intensity with CELF2(1-2); 144 ± 9.49 fluorescence intensity in the test with Acinus(1); 73.4 ± 2.28 fluorescence intensity with CELF4(1-2); 995 ± 54.2 fluorescence intensity with BOLL; 20.1 ± 13.8 fluorescence intensity with CELF1(1-2); 28.9 ± 2.98 fluorescence intensity with CELF4(3). In addition, the binding signal is 2420 ± 70.3 fluorescence intensity with CELF2(3), 2720 ± 64 fluorescence intensity with CELF1(3), 4220 ± 134 fluorescence intensity with A2BP1 and 942 ± 20.8 fluorescence intensity with G3BP-2.
Turning to UGAGGUAGUAGGUUGUAUGGUU, the binding signal was 79.94 ± 0.219 fluorescence intensity in the test with CELF2(1-2); 162 ± 13.3 fluorescence intensity with Acinus(1); 96 ± 8.15 fluorescence intensity with CELF4(1-2); 423 ± 34.1 fluorescence intensity with BOLL; 24.5 ± 18.4 fluorescence intensity with CELF1(1-2); 24.3 ± 1.9 fluorescence intensity with CELF4(3). Further, the binding signal was determined as 2750 ± 76 fluorescence intensity with CELF2(3), 2750 ± 97.5 fluorescence intensity in the test with CELF1(3), 2938 ± 25.1 fluorescence intensity with A2BP1 and 697 ± 11.7 fluorescence intensity in the test with G3BP-2.
Regarding CAGUGCAAUGAUGAAAGGGCAU, the binding signal turned out to be 48.3 ± 1.66 fluorescence intensity in the test with CELF2(1-2); 130 ± 7.88 fluorescence intensity in the test with Acinus(1); 68.5 ± 5.81 fluorescence intensity in the test with CELF4(1-2); 433.1 ± 0.594 fluorescence intensity with BOLL; 29.4 ± 2.27 fluorescence intensity with CELF1(1-2); 22.5 ± 0.509 fluorescence intensity with CELF4(3). Further, the binding signal in the test with CELF2(3) turned out to be 1010 ± 110 fluorescence intensity; with CELF1(3), 1043.4 ± 0.00707 fluorescence intensity; with A2BP1 it was 3922 ± 30.6 fluorescence intensity; with G3BP-2 it was 1910 ± 49.7 fluorescence intensity.
As to UGAGGUAGUAGGUUGUAUAGUU, the binding signal turned out to be 29.8 ± 2.19 fluorescence intensity with CELF2(1-2); 37 ± 6.58 fluorescence intensity with Acinus(1); 30.5 ± 1.88 fluorescence intensity with CELF4(1-2); 175 ± 17.3 fluorescence intensity with BOLL; 2178 ± 19.2 fluorescence intensity with CELF2(3); 2270 ± 106 fluorescence intensity with CELF1(3). Moreover, the results for the binding signal with A2BP1 and in the test with G3BP-2 were 1110 ± 13.1 fluorescence intensity and 117 ± 15.5 fluorescence intensity, respectively.
Turning to UGAGGUAGUAGGUUGUGUGGUU, the binding signal in the test with CELF2(1-2) worked out at 156 ± 18.9 fluorescence intensity; in the test with Acinus(1), 330 ± 24.8 fluorescence intensity; in the test with CELF4(1-2) it was 241 ± 6.35 fluorescence intensity; with BOLL, 986 ± 65.6 fluorescence intensity; with CELF1(1-2), 32.2 ± 23.1 fluorescence intensity; with CELF4(3), 33.3 ± 4.99 fluorescence intensity. The binding signal was determined as 2850 ± 134 fluorescence intensity with CELF2(3), 2820 ± 118 fluorescence intensity with CELF1(3), 3130 ± 57 fluorescence intensity in the test with A2BP1 and 967 ± 16.3 fluorescence intensity in the test with G3BP-2.
UAGCUUAUCAGACUGAUGUUGA: the binding signal with CELF2(1-2) came out at 21.3 ± 6.6 fluorescence intensity; with CELF4(1-2), 20.5 ± 0.276 fluorescence intensity; with BOLL it was 567 ± 57.8 fluorescence intensity; in the test with CELF1(1-2) it was 45.6 ± 13.3 fluorescence intensity; with CELF2(3) it was 1040 ± 177 fluorescence intensity; in the test with CELF1(3), 1160 ± 14.2 fluorescence intensity. Further, the results for the binding signal in the test with A2BP1 and with G3BP-2 were 2210 ± 93.6 fluorescence intensity and 330 ± 22.3 fluorescence intensity, respectively.
